Experimental data reported in PubChem BioAssay.
A number with no mark means an inactive call. How the calls were made is not given here. Where a SMILES comes first, the peptide text is derived from it. [ ]: non-standard residue; d: D form. ξ: configuration not given here. ξV = CC(C)C(N)C(=O)O

test system: Botulinum neurotoxin type F light chain protease (Clostridium botulinum); experiment: Clostridium botulinum type F light chain protease inhibitors, microsphere substrate cleavage, validation (AID 588459); settings: multiplex microsphere protease substrate cleavage assay, flow cytometry; at 10 µM; hits give high values

SMILES | inhibition
O=C1CC(c2ccc(F)cc2)Cc2nc(NCC3CCCO3)ncc21 (stereo not given) | -1%
Cc1oc(/C=N/NC(=O)CC2(C)OCCO2)cc1Br | 3.9%
O=C(CCCN1C(=O)/C(=C\c2cccc(Br)c2)SC1=S)Nc1cccnc1 | -1.7%
Cc1ncc(CN2CCC(CO)(CCc3ccccc3)CC2)s1 | 1.3%
CCOc1ccc(N2C(=O)CC(NCCNc3ccc([N+](=O)[O-])cn3)C2=O)cc1 (stereo not given) | 0.9%
O=C(CCC1CCCN(C(=O)c2ccsc2)C1)NCc1ccc(F)c(F)c1 (stereo not given) | 2.2%
CC(C)C(=O)Nc1cccnc1 | -1.8%
CN(C)CCC=C1c2ccccc2CCc2ccccc21 | 1.3%
CCCCOc1ccc(CC(=O)NO)cc1 | -1.6%
O=[N+]([O-])c1cccc2cn[nH]c12 | 6.9%
COCCOC(=O)c1c(C)oc2ccc(OCc3cc(C(=O)OC)oc3C)cc12 | -0.6%
NC(=O)[C@@H]1[C@@H]2C(=O)N(c3ccc(F)cc3)C(=O)[C@@H]2[C@H]2C=Cc3ccccc3N21 | 0.9%
Cc1ccc(C(CC(=O)NCc2ccco2)c2ccc(OC(C)C)cc2)cc1 (stereo not given) | 0.4%
CC(=O)c1c(C)c(C)c2n1CCn1c(C)ccc1-2 | -0.2%
Fc1ccc(-n2cc(CNCCc3ccccn3)c(-c3ccccc3Cl)n2)cc1 | -1.9%
COc1ccc(C2NC(C(=O)O)Cc3c2[nH]c2ccccc32)cc1CN1CCN(c2ccc(F)cc2)CC1 (stereo not given) | 8.8%
CC1=CC2(O)OCCN(CCO)C2=CC1=O (stereo not given) | -1.5%
COc1ccc2c(c1)[nH]c1c(=O)n(Cc3ccccn3)cnc12 | 3.9%
Nc1ccc(N)c(C(=O)O)c1 | -6.1%
O=C(NCCc1c[nH]c2ccccc12)c1cccnc1 | -2.9%

SMILES | inhibition
COc1cc(C2NCCc3c2[nH]c2ccccc32)ccc1OC(C)C (stereo not given) | 1.4%
Cc1ccc(S(=O)(=O)Oc2ccccc2/C=N/N=C(N)N)cc1 | 0.8%
CC(=O)N1CCN2C(=O)C1CCCC(=O)c1cc(C(C)C)ccc12 (stereo not given) | -1.6%
Cc1ncoc1C(=O)N1CCCC(C(=O)c2ccc(-c3ccccc3)c(F)c2)C1 (stereo not given) | -2.3%
CCOc1ccccc1C(=O)NCCC(=O)O | 2.8%
S=C(NCCOCCOCCNC(=S)Nc1ccccc1)Nc1ccccc1 | 1.9%
O=C(COc1ccccc1)Nc1ccc2c(c1)C(=O)N(CC1CCCO1)C2=O (stereo not given) | -0.5%
COc1cc([C@@H]2c3cc4c(cc3[C@H](O)[C@H]3COC(=O)[C@H]23)OCO4)cc(OC)c1OC | 1.4%
CCn1cc(C(=O)O)c(=O)c2cnc(N3CCNCC3)nc21 | 0.1%
CC(C)C12CN3CC(C(C)C)(CN(C1)C3c1ccccc1)C2O (stereo not given) | 1.7%
CC(=O)N1CCN(c2ccc(NC(=O)/C=C/c3ccccc3)cc2)CC1 | 4.3%
CC(=O)NC(C(=O)NCC(N)=O)C(C)C (stereo not given) (Ac-[ξV]-Gly-NH2) | -3%
CC(=O)OC[C@H]1O[C@@H](Sc2cccc3cccnc23)[C@H](OC(C)=O)[C@@H](OC(C)=O)[C@H]1OC(C)=O | -3.9%
C=C(CC)C(=O)c1ccc(OCC(=O)O)c(Cl)c1Cl | -6.2%
COc1ccc(CCn2c(C)cc3c(c2=O)C(c2ccncc2)C(C#N)=C(N)O3)cc1OC (stereo not given) | -1.2%
Cc1nc(C)c(C)nc1C | -1.1%
Cc1nc(NCc2ccco2)c(C#N)c2c1COC(C)(C)C2 | 1%
CN(C)CCOC(c1ccccc1)c1ccccc1 (tested in a mixture with another compound) | 1.8%
O=C(c1cccc2ccccc12)C1CCCN(C(=O)CCN2CCCO2)C1 (stereo not given) | 1.2%
CC(=O)OCC(OC(C)=O)C(OC(C)=O)C(OC(C)=O)C(=O)Nc1cccc(C)c1 (stereo not given) | 3.7%
